Results on 40 compounds are retold here after PubChem BioAssay (NCATS).

The structures appear in SMILES notation. Records with an inconclusive call do not appear. A number with no mark means an inactive call. The source made the active and inactive calls. Calls come from the whole dose curve; as a rule, active = well fitted cell-killing curve with a large enough effect; inconclusive = small, poorly fitted or top-dose-only effect, or effect the other way; inactive = flat fitted curve, though single readings scatter.
% is set by controls: 0 for no effect and ±100 for the full control effect.

This assay deals with CAOV3. The assay can be described thus: Primary qHTS to identify gynecologic anti-cancer compounds using libraries of approved drugs and bioactive compounds (AID 1345084). Note: nearly all actives have a fitted effect of over 55% in size. Particulars: Gynecologic cancer cell panel viability, ATPlite luminescence, 48 h; series mostly up to 57.5 µM; activity change, negative = cytotoxicity: at the top concentration. From the text:
National Center for Advancing Translational Sciences [NCATS] Assay Overview: Chemotherapeutic drug responses vary from cancer to cancer and from patient to patient. These variations could be caused by a number of factors including patient genomic background, tumor mutations, tumor heterogeneity, and aspects of drug treatment. Chemotherapeutic drug resistance is also a common issue and can lead to ineffective treatment and patient death. Here we have profiled the cell killing effects of thousands of compounds to characterize the responses in three gynecological cancers, identify cancer-selective compounds, and understand the diversity of responses to these compounds from pan-cancer suppressors to single cell line selective compounds. In this assay, we screened a 7,914 compound drug library that included approved drug and bioactive compounds in six ovarian, three cervical, and […] placental cancer cell lines using the ATPlite assay for cell viability. […] The cervical cancer cell lines included HeLa, Ca Ski, and C-33 A. The placental cancer cell lines included JEG-3. HEK 293T cells were used as the control cell line to determine the selectivity index. ATPlite is a luminescence based assay reliant on the conversion of a luciferase substrate to light in the presence of ATP. As a cytotoxic compound will suppress growth and decrease the number of cells, the concentration of ATP will decrease, and less light signal will be detected in the well.
Assay Protocol Summary: 1,000 cells in 4 uL of media were dispensed into white, solid bottom 1536-well plates using a Multidrop Combi (Thermo Scientific). The Assay plates were incubated for 16 hours at 37 C with 5% CO2 in assay plates, followed by the addition of 23 nL of DMSO or drug dissolved in DMSO. Each compound was assayed in five concentrations (0.092, 0.46, 2.3, 11.5, and 57.5 uM), using the automated Wako 1536 Pin Tool workstation and incubated at 37 C with 5% CO2 48 hours. 4 uL of ATPlite, the ATP monitoring reagent, was then added to the each well of the assay plates using the Multidrop Combi reagent dispenser followed by incubation for 15 minutes at room temperature. The resulting luminescence was measured using the ViewLux plate reader.
For the compound `CCN(CC)CCOC(=O)c1ccc(N)cc1`, the “activity change, negative = cytotoxicity” value was -8.8%.
Consider `O=C(O)c1cc(-c2ccccc2)nc2ccccc12`, for which the Potency result was “inactive”.
Regarding `O=C1NCC2(CCN(CCc3ccccc3)CC2)O1`, the “activity change, negative = cytotoxicity” value is 4.18%.
Consider `COc1ccc(Cc2ccc(NC(N)=O)cc2)cc1-c1cccc(Cl)c1`, for which the “activity change, negative = cytotoxicity” value is 9.92%.
On the same count and under the same terms, under `CC(C)[C@H](CO)Nc1nc(Nc2ccc(C(=O)O)c(Cl)c2)c2ncn(C(C)C)c2n1` stands 17.5% [at 25.3 µM]; under `O=C(O)Cc1cccc2ccccc12`, 1.81%; under `Cc1c(NC(=O)c2ccc(C(C)(C)C)cc2)cccc1-c1cn(C)c(=O)c(Nc2ccc(C(=O)N3CCOCC3)cc2)n1`, 10.1% [at 38.5 µM].
Take `CN1C[C@H]2c3ccccc3Oc3ccc(Cl)cc3[C@@H]2C1`: the “activity change, negative = cytotoxicity” value is -1.62%.
As to `CO[C@H]1C=CO[C@@]2(C)Oc3c(C)c(O)c4c(O)c(c5c(c4c3C2=O)NC2(CCN(CC(C)C)CC2)N=5)=NC(=O)C(C)=CC=C[C@H](C)[C@H](O)[C@@H](C)[C@@H](O)[C@@H](C)[C@H](OC(C)=O)[C@H]1C`, the “activity change, negative = cytotoxicity” value is -0.526%.
Still for that read-out and setting: in the case of `CN(C)c1cc(NC(=O)CNC(C)(C)C)c(O)c2c1C[C@@H]1C[C@H]3[C@H](N(C)C)C(=O)C(C(N)=O)=C(O)[C@@]3(O)C(=O)C1=C2O` it was -15.1%; in that of `C[N+](C)(C)CCCCCC[N+](C)(C)C`, 0.475%; in that of `CC(=O)N[C@@H](CS)C(=O)O`, 7.04%.
With `C[C@@H](O)[C@H]1C(=O)N2C(C(=O)O)=C(S[C@@H]3CN[C@H](C(=O)N(C)C)C3)[C@H](C)[C@H]12`, the Potency result is “inactive”.
With `CS(=O)(=O)N(Cc1ccco1)CC(O)Cn1c2ccccc2c2ccccc21` (stereo not given), the “activity change, negative = cytotoxicity” value was 7.99%.
On the same count and under the same terms, in the case of `NCCS` it was 1.93%.
With `CN(C)Cc1ccc(-c2nc3cccc4c3n2CCNC4=O)cc1`, the “activity change, negative = cytotoxicity” value was -6.09%.
With `CC(C)(C)c1ccc(C(O)CCCN2CCC(C(O)(c3ccccc3)c3ccccc3)CC2)cc1` (stereo not given), the “activity change, negative = cytotoxicity” value is 4.27%.
For the compound `O=C(NC1CCOCC1)c1ccc(-c2cc(-c3cn[nH]c3-c3ccccn3)ccn2)cc1`, the “activity change, negative = cytotoxicity” value is 6.46%.
As to `CC(C)(C)OC(=O)N[C@H]1CCCCCC=C[C@@H]2C[C@@]2(C(=O)NS(=O)(=O)C2CC2)NC(=O)[C@@H]2C[C@@H](OC(=O)N3Cc4cccc(F)c4C3)CN2C1=O`, the “activity change, negative = cytotoxicity” value was -0.468%.
As for `CC(=O)CCCCn1c(=O)c2c(ncn2C)n(C)c1=O`, the Potency result is “inactive”.
With `CC(C)C(=O)Oc1ccc(CO)cc1[C@H](CCN(C(C)C)C(C)C)c1ccccc1`, the “activity change, negative = cytotoxicity” value is 10.9%.
With `CC(C)NCC(O)COc1cccc2[nH]ccc12` (stereo not given), the Potency result was “inactive”.
As for `CC(=O)Oc1cc2c(s1)CCN(C(C(=O)C1CC1)c1ccccc1F)C2` (stereo not given), the “activity change, negative = cytotoxicity” value was -1.23%.
On to `Cc1ccccc1C(C(=O)NC1CCCCC1)N(C(=O)Cn1ccnc1C)c1cccc(F)c1` (stereo not given), for which the “activity change, negative = cytotoxicity” value was 4.1%.
The same measure, in the same setting: under `CC(=O)Nc1ccc([C@H](C)C(=O)Nc2ncc(C(C)C)s2)cc1` stands -24.9%; under `O=C1NC(=O)C(c2ccccc2)(c2ccccc2)N1`, -6.31%.
The same measure, in the same setting: under `COc1ccc(C2CC(c3ccccc3)=NN2c2ccc(S(N)(=O)=O)cc2)cc1` (stereo not given) stands -2.48%.
As for `CC(C)OC(=O)C(C)(C)Oc1ccc(C(=O)c2ccc(Cl)cc2)cc1`, the “activity change, negative = cytotoxicity” value was 1.15%.
On to `CC1(C)CCC(CN2CCN(c3ccc(C(=O)NS(=O)(=O)c4ccc(NCC5CCOCC5)c([N+](=O)[O-])c4)c(Oc4cnc5[nH]ccc5c4)c3)CC2)=C(c2ccc(Cl)cc2)C1`, for which the “activity change, negative = cytotoxicity” value was 8.74% [at 25.3 µM].
The same measure, in the same setting: under `CCn1cc(C(=O)O)c(=O)c2ccc(C)nc21` stands -0.784%.
For the compound `CC(=O)O[C@]1(C(C)=O)CC[C@H]2[C@@H]3C=C(Cl)C4=CC(=O)[C@@H]5C[C@@H]5[C@]4(C)[C@H]3CC[C@@]21C`, the Potency result was “inactive”.
`O=C(CCN1CCN(C(=O)OCc2cc(Cl)cc(Cl)c2)CC1)c1ccc2[nH]c(=O)oc2c1`: the “activity change, negative = cytotoxicity” value was -8.86%.
Turning to `CCOC(=O)C1=C(N)Oc2ccc(Br)cc2C1C(C#N)C(=O)OCC` (stereo not given), the Potency result is “inactive”.
Consider `O=C(Nc1cccc(Br)c1)c1cccc(S(=O)(=O)N2CCCCCC2)c1`, for which the “activity change, negative = cytotoxicity” value is -10.4%.
As for `OC[C@@H](O)[C@H](O)[C@H](O)[C@@H](O)CO`, the Potency entry was “inactive”.
As to `COc1ccc2cccc(CCNC(C)=O)c2c1`, the “activity change, negative = cytotoxicity” value is 4.98%.
For the compound `Cc1cccc(Nc2nc(-c3ccncc3)cs2)c1`, the “activity change, negative = cytotoxicity” value is -3.85%.
Regarding `CCN1CCC[C@H]1CNC(=O)c1cc(S(N)(=O)=O)ccc1OC`, the Potency result is “inactive”.
Consider `Clc1ccc(Cn2c(CN3CCCC3)nc3ccccc32)cc1`, for which the Potency entry is “inactive”.
With `CS(=O)c1ccc(-c2nc(-c3ccc(F)cc3)c(-c3ccncc3)[nH]2)cc1` (stereo not given), the “activity change, negative = cytotoxicity” value was 30.8%.
